# TDP1 cell noCPT – qHTS for Inhibitors of human tyrosyl-DNA phosphodiesterase 1 (TDP1): qHTS in cells in absence of CPT. DT40 Tdp1-/- hTDP1 cells, no CPT, ATP luminescence, 48 h. Potency, µM (highest dose often 46.2 µM), without a hit: at the top dose activity change, negative = growth inhibition, hits mostly inhibitors. actives 15% (n = 420,000); also: potency is read from the fitted curve at half-maximal effect; % is scaled to controls: 0 for no effect and ±100 for the full control effect; nearly all actives have a fitted effect of over 55% in size
#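 Compound effects on proliferation are scored in DT40 Tdp1-/-;hTDP1 cells in the absence of CPT. ATP levels (CellTiter-Glo luminescence) are recorded after a ≥48 hr, 37 °C incubation.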
# TDP1 inh – blocks human tyrosyl-DNA phosphodiesterase 1. Q9NUW8. recombinant TDP1, AlphaScreen DNA substrate cleavage. Potency, µM (top dose mostly 130 µM), for the others: top-dose activity change, negative = inhibition, usual class: inhibitors. actives 0.28% (n = 350,000). AID 485290; also: potency is read from the fitted curve at half-maximal effect; % is scaled to controls: 0 for no effect and ±100 for the full control effect; nearly all actives have a fitted effect of over 40% in size
# Target sequence (Q9NUW8 whole entry, looked up): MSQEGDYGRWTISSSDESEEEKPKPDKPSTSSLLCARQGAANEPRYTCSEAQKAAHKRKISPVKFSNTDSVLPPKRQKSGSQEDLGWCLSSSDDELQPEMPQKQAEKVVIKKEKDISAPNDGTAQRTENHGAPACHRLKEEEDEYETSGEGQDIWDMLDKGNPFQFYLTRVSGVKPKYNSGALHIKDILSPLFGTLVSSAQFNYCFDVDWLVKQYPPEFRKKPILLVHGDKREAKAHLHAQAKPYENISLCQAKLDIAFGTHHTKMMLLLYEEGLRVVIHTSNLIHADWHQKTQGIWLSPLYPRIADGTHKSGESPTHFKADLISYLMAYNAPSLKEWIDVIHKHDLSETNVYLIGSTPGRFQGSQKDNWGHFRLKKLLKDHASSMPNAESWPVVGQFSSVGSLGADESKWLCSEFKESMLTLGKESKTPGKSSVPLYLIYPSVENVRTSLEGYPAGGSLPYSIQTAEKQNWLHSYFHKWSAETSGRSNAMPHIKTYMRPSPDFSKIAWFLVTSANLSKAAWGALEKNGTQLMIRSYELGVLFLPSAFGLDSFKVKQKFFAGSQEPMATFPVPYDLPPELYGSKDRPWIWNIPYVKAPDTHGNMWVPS
#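 Steps: enzyme plus compound, 15 min RT; add biotin/phosphotyrosine-FITC oligonucleotide (15 nM final), react 5 min; add donor/acceptor beads (10 ug/ml final), 10 min; read AlphaScreen. Tdp1 at 1 nM final.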
# IL-1B inflam inh – inhibitors of inflammasome signaling (IL-1 beta secretion). actives 4.7% (n = 360,000). AID 743279. activity change, % at 57.5 µM. THP-1 LPS/ATP IL-1B secretion, AlphaLISA, 16 h; stronger effect = lower value; in the data active = activity change below about -50%; inconclusive = mostly about -30% to -49%; also: % is scaled to controls: 0 for no effect and ±100 for the full control effect
#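 THP-1 cells pretreated 1 hr with compounds (up to 57.5 uM final), then stimulated with LPS (250 ng/mL final) plus ATP (1.25 mM final); secreted IL-1B measured by AlphaLISA after 16 hr, decreased signal indicating inhibition.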
# TGFb SMAD3 inh – TGF-b pathway inhibition; Potency, µM (titrated, usually from 46.1 µM), for the others: at the highest dose activity, negative = inhibition, hits mostly inhibitors; HepG2 CAGA-GFP TGF-b/SMAD3 reporter, GFP fluorescence, 18 h; TGF-beta stimulated, 500 pg/mL final; actives 1.2% (n = 410,000); also: potency is read from the fitted curve at half-maximal effect; % is scaled to controls: 0 for no effect and ±100 for the full control effect; nearly all actives have a fitted effect of over 65% in size
#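 First, reporter cells (HEPG2 CAGA-GFP) rested 2 h at 37 degrees C. Next, compounds were pinned in and TGF-beta added to 500 pg/mL final. After 18 h, GFP was imaged per cell and summed per well.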
# TDP1 cell CPT – DT40-hTDP1 cell growth loss with CPT; chicken DT40 Tdp1-/-;hTDP1 cells + 20 nM CPT, ATP luminescence, 48 h; Potency, µM (titrated, usually from 46.2 µM), inactives show top-dose activity change, negative = growth inhibition, most hits filed as inhibitors; actives 12% (n = 420,000); also: potency is read from the fitted curve at half-maximal effect; % is scaled to controls: 0 for no effect and ±100 for the full control effect; nearly all actives have a fitted effect of over 55% in size
#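 Cell growth measured by CellTiter-Glo luminescence after a minimum 48 h, 37 C compound exposure with 20 nM CPT in Tdp1-knockout DT40 cells stably expressing hTDP1, seeded 400/well; qHTS titration format.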
# HepG2 viability – counter-screen for TGF-b inhibitors: cytotoxicity in HepG2 cells; HepG2 CAGA-GFP viability, ATP luminescence, 18 h; actives 0.76% (n = 410,000); Potency, µM (series often up to 46.1 µM), inactives show at the top dose activity change, negative = cytotoxicity, usual class: cytotoxic; AID 588856; also: potency is read from the fitted curve at half-maximal effect
#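 CellTiter-Glo luminescence gave cytotoxicity after 18 hours at 37 degrees C. The cells were HepG2 CAGA-GFP in 1% FBS DMEM, stimulated with 500 pg/mL TGF-beta after compound addition. %Activity was normalised to no-cell wells (complete cell-killing) and DMSO (no toxicity), and curves were fitted and classified.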
# Numbers without * were called inactive; ? = inconclusive; · = no result given; [ ] = dose if it differs, or a comment. A selection: hits, their analogues and other compounds. The true share with any hit is near 19%. Unless noted, calls follow the shape of the dose curve; as a rule, active = well fitted curve in the direction sought with a large enough effect; inconclusive = small, poorly fitted or top-dose-only effect, or another doubt; inactive = no such curve, though single readings can be large; an effect the other way counts as inactive or inconclusive.
SMILES,TDP1 cell noCPT,TDP1 inh,IL-1B inflam inh,TGFb SMAD3 inh,TDP1 cell CPT,HepG2 viability
COc1ccc(C2Nc3ccccc3C(=O)N2Cc2ccccc2OC)cc1COc1ccc(NC(C)=O)cc1 (stereo not drawn),·,-5%,·,·,·,·
COc1ccccc1NC(=O)N1CCCC(CNC(=O)c2ccccc2Cl)C1 (stereo not drawn),17%,1%,1,-2%,-2%,-35%
COc1cc2[nH]c(=O)n(CCCCCC(=O)N3CCN(c4ccccc4)CC3)c(=O)c2cc1OC,16µM*,6%,-14,-19%,21µM*,-8%
Cc1ccc(NC(=O)C2CCCN(S(=O)(=O)c3ccc4c(c3)oc(=O)n4C)C2)cc1Cl (stereo not drawn),?,6%,·,?,?,-4%
CCS(=O)(=O)c1ncc(Cl)c(C(=O)Nc2c(C(=O)Nc3cccc(C)c3)oc3ccccc23)n1,0.73µM*,-1%,·,0.89µM*,1µM*,-20%
O=C(c1ccco1)N1CCC2(CC1)CCN(c1ccc(-c3ccccc3)cc1)CC2,-20%,·,·,·,9%,·
O=C(c1ccc(Cl)c(Cl)c1)N1CCC(=O)N(C(COCc2cccc(Cl)c2)Cc2ccccc2)CC1 (stereo not drawn),?,3%,-68*,?,?,-7%
CSc1cccc(NC(=S)N(Cc2ccc(C)cc2)Cc2cccnc2)c1,21µM*,3%,18,-29%,?,-3%
O=C(NC1CCCCCC1)C(=S)NC1CCCCC1,5%,0%,8,-11%,9%,-9%
OC(c1ccc(Cl)c(F)c1)c1ncc(-c2cccc(C(F)(F)F)c2)[nH]1 (stereo not drawn),23µM*,·,0,?,?,-92%
COc1ccc(-n2c(SCCNCCO)nc3sc4c(c3c2=O)CCCC4)cc1,?,10%,-75*,?,?,-45%
CCCCCCn1c(COc2ccccc2F)nnc1SCC(=O)N1c2ccccc2NC(=O)C1(C)C,16µM*,7%,-57*,?,23µM*,-94%
Cc1nn2c(=O)cc(COc3ccc(/C=C(\C#N)C(=O)Nc4ccccc4C)cc3)nc2s1,?,·,·,-6%,14%,-11%
CCCCCC(=O)Nc1cccc(C2=NOC3(C2)C[C@@H](C(N)=O)N(C(=O)CC(c2ccccc2)c2ccccc2)C3)c1 (stereo partly drawn),?,6%,0,?,23µM*,-6%
Cc1ccc(C(=O)NCC(=O)OCc2cccc(Br)c2)cc1,6%,-7%,3,-3%,6%,0%
O=C(CCCn1cc([N+](=O)[O-])cn1)Nc1ccc2c(c1)OCO2,-17%,5%[0.0935 µM],2,-2%,-16%,-9%
COc1ccccc1NS(=O)(=O)c1ccc(NN=C2CCCCC2)c([N+](=O)[O-])c1,26µM*,8%,0,-10%,18µM*,-14%
COc1ccc(CCNCc2c(C(=O)O)c(C)n(Cc3cccc(Cl)c3)c2C)c(OC)c1OC,-15%,3%,·,-3%,?,-19%
COc1ccc(CN2C(=O)C(CC(=O)NCc3ccco3)CC(C(=O)N(C)C)=C2C)cc1 (stereo not drawn),-21%,·,24,3%,-12%,-8%
Cc1nc2c(-c3ccccc3)c(C)nn2c(N)c1-c1ccccc1,29µM*,0%,-18,18%,21µM*,10%
O=C(c1ccc2c(c1)N(Cc1ccc(F)cc1)C(=O)c1ccccc1S2=O)N1CCC(Cc2ccccc2)CC1 (stereo not drawn),15µM*,7%,·,?,16µM*,-8%
CCN(CC)CCn1c2c(c(SCC(=O)Nc3ccccc3Cl)nc1=O)CCC2,-6%,5%[0.505 µM],-52*,-6%,-2%,-17%
COc1cccc(CN2CCC3(CCC(CNC(=O)c4ccco4)O3)CC2)c1OC (stereo not drawn),-21%,·,·,·,7%[9.04 µM],·

# Assay outcomes from PubChem BioAssay.
